Measured values taken from PubChem BioAssay (NCATS).
Inconclusive results are not listed. Entries that show only a call come without a potency. Calls of active or inactive are those of the source. Calls follow the shape of the dose curve; as a rule, active = well fitted curve in the direction sought with a large enough effect; inconclusive = small, poorly fitted or top-dose-only effect, or another doubt; inactive = no such curve, though single readings can be large; an effect the other way counts as inactive or inconclusive.

Molecular target: Cytochrome P450 3A4 (Homo sapiens) (UniProt P08684)
Test: qHTS Assay for Activators of Cytochrome P450 3A4 (AID 885); also: nearly all actives have a fitted effect of over 65% in size
Details: recombinant CYP3A4, Luciferin-PPXE luminescence, 60 min; series mostly up to 57.1 µM
Method in brief: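 20nM CYP3A4 + 25uM Luciferin-PPXE (=KM), 200mM KPO4; cpd 10 min RT; NADPH regen, 60 min RT; stop w/ detection buffer, 20 min; luminescence. Normalized to 57 uM ketoconazole.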

Sequence of Cytochrome P450 3A4 (Homo sapiens) (P08684 whole entry, looked up): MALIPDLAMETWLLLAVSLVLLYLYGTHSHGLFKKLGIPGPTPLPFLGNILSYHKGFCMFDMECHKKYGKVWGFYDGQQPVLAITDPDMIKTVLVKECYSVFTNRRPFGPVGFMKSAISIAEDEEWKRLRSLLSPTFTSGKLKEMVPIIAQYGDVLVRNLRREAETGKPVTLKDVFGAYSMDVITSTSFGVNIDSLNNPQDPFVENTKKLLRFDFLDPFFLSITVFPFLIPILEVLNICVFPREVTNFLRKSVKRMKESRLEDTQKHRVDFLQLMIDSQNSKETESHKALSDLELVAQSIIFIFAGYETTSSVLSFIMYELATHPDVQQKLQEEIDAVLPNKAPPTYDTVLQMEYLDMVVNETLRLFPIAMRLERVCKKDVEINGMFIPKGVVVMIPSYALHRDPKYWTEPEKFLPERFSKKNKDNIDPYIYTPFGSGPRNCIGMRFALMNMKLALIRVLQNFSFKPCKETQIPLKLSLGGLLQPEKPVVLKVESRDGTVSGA

| Compound | Potency |
| --- | --- |
| CC(C)(c1ccccc1)c1ccc(O)cc1 | inactive |
| S=C=Nc1cccc2ccccc12 | inactive |
| Cc1ccccc1N | inactive |
| c1nc[nH]n1 | inactive |
| Clc1cccc(C(Cl)(Cl)Cl)n1 | inactive |

Tested on: not listed separately
Test: Cell Viability - LYMP2-001 (AID 921);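 also: cells exposed to compound for 24 h at 37 °C; nearly all actives have a fitted effect of over 70% in size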
Details: LYMP2-001 lymphoblastoid cell viability; series mostly up to 92.2 µM
Method in brief: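 CellTiter-Glo luminescence (intracellular ATP) after 24 hr compound exposure at 37 C, 2500 lymphoblastoid cells/well in complete medium. AC50 fitted with standard Hill equation; tetraoctylammonium bromide positive control.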

| Compound | Potency |
| --- | --- |
| Brc1ccccc1 | inactive |
| CCOP(=S)(OCC)SCSC(C)(C)C | inactive |
| CCSC(=O)Cl | inactive |
| Cc1cccc([N+](=O)[O-])c1 | inactive |
| Nc1c(Cl)c(Cl)nc(C(=O)O)c1Cl | inactive |
| CC(C)(C)OOC(C)(C)C | inactive |
| C=C(C)C(=O)OCC1CO1 (stereo not given) | inactive |
| Cc1ccc([N+](=O)[O-])cc1C | inactive |
| O=[N+]([O-])c1ccc(Cl)c(Cl)c1 | inactive |
| C=CC(=C)C | inactive |
| Cc1ccc2ccccc2c1 | inactive |
| Nc1ccccc1Cl | inactive |
| Clc1ccc2ccccc2c1 | inactive |
| [O-][Br+2]([O-])O | inactive |
| Clc1nc(Cl)nc(Nc2ccccc2Cl)n1 | inactive |
| OCC1CO1 (stereo not given) | inactive |
| C=CCOC(=O)c1ccccc1N | inactive |
| C=CC(N)=O | inactive |
| CC(C)(c1ccccc1)c1ccc(O)cc1 | inactive |

| Compound | Potency |
| --- | --- |
| CCN(CC)c1ccccc1 | inactive |
| S=C=Nc1cccc2ccccc12 | inactive |
| N#CCCCl | inactive |
| O=NN(CCO)CCO | inactive |
| Cc1ccccc1N | inactive |
| C=CCOC(C)=O | inactive |
| CCCC(=O)Cl | inactive |
| NC(=S)Nc1ccccc1 | inactive |
| O=C(Cl)/C=C/C(=O)Cl | inactive |
| C=C(Cl)Cl | inactive |
| COc1ccc(C=O)cc1OC | inactive |
| C=CC(=O)OCC | inactive |
| c1nc[nH]n1 | inactive |
| c1ccc2c(c1)CCCC2 | inactive |
| CCCSC(=O)Cl | inactive |
| Clc1cccc(C(Cl)(Cl)Cl)n1 | inactive |
| O=NN(c1ccccc1)c1ccccc1 | inactive |
| C1CCC2CCCCC2C1 (stereo not given) | inactive |
| CC(O)CCl (stereo not given) | inactive |

Tested on: not listed separately
Test: MultiTox-Fluor Cytotoxicity Assay - LYMP1-001 - Dead Cells (AID 946);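 also: cells exposed to compound for 16 h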
Details: LYMP1-001 lymphoblastoid cells, dead-cell protease fluorescence; series mostly up to 92.2 µM
Method in brief: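 AC50 from Hill fit of concentration-response; data normalized to DMSO (basal) and 15 uM tetraoctylammonium bromide (100%). LYMP1-001 lymphoblastoid cells, 2500/well, 16 hr compound at 37 C; dead-cell protease fluorescence, Ex/Em 485/520.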

| Compound | Potency |
| --- | --- |
| CCOP(=S)(OCC)SCSC(C)(C)C | inactive |
| C=C(C)C#N | inactive |
| Nc1c(Cl)c(Cl)nc(C(=O)O)c1Cl | inactive |
| CC(C)(C)OOC(C)(C)C | inactive |
| C=C(C)C(=O)OCC1CO1 (stereo not given) | inactive |
| Cc1ccc([N+](=O)[O-])cc1C | inactive |
| C=CC(=C)C | inactive |
| Cc1ccc2ccccc2c1 | inactive |
| Nc1ccccc1Cl | inactive |
| Clc1ccc2ccccc2c1 | inactive |
| C=CCOC(=O)c1ccccc1N | inactive |
| C=CC(N)=O | inactive |
| CC(C)(c1ccccc1)c1ccc(O)cc1 | inactive |
| CCN(CC)c1ccccc1 | inactive |
| S=C=Nc1cccc2ccccc12 | inactive |
| CCCC(=O)Cl | inactive |
| O=C(Cl)/C=C/C(=O)Cl | inactive |
| C=C(Cl)Cl | inactive |
| COc1ccc(C=O)cc1OC | inactive |
| c1nc[nH]n1 | inactive |
| c1ccc2c(c1)CCCC2 | inactive |
| Clc1cccc(C(Cl)(Cl)Cl)n1 | inactive |

Tested on: not listed separately
Test: MultiTox-Fluor Cytotoxicity Assay - LYMP1-001 - Live Cells (AID 947)
Details: LYMP1-001 lymphoblastoid cells, live-cell protease fluorescence viability; series mostly up to 92.2 µM

| Compound | Potency |
| --- | --- |
| CCOP(=S)(OCC)SCSC(C)(C)C | inactive |
| C=C(C)C#N | inactive |
| Cc1cccc([N+](=O)[O-])c1 | inactive |
| CC(C)(C)OOC(C)(C)C | inactive |
| C=C(C)C(=O)OCC1CO1 (stereo not given) | inactive |
| Cc1ccc([N+](=O)[O-])cc1C | inactive |
| O=[N+]([O-])c1ccc(Cl)c(Cl)c1 | inactive |
| C=CCOC(=O)c1ccccc1N | inactive |
| C=CC(N)=O | inactive |
| CC(C)(c1ccccc1)c1ccc(O)cc1 | inactive |
| CCN(CC)c1ccccc1 | inactive |
| S=C=Nc1cccc2ccccc12 | inactive |
| Cc1ccccc1N | inactive |
| C=CCOC(C)=O | inactive |
| CCCC(=O)Cl | inactive |
| C=C(Cl)Cl | inactive |
| c1nc[nH]n1 | inactive |
| c1ccc2c(c1)CCCC2 | inactive |
| CCCSC(=O)Cl | inactive |
| O=NN(c1ccccc1)c1ccccc1 | inactive |

Tested on: not listed separately
Test: Cell Viability - LYMP1-002 - Assay at 16 hr (AID 948)
Details: LYMP1-002 lymphoblastoid cell viability; series mostly up to 92.2 µM
Method in brief: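 LYMP1-002 human lymphoblastoid cells, 2500/well; 5 hr 37 C; cpd 16 hr 37 C; CellTiter-Glo 30 min RT; luminescence (ATP). Concentration-response, Hill-fit AC50. Pos ctrl tetraoctylammonium bromide.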

| Compound | Potency |
| --- | --- |
| Brc1ccccc1 | inactive |
| CCOP(=S)(OCC)SCSC(C)(C)C | inactive |
| C=C(C)C#N | inactive |
| CCSC(=O)Cl | inactive |
| Cc1cccc([N+](=O)[O-])c1 | inactive |
| Nc1c(Cl)c(Cl)nc(C(=O)O)c1Cl | inactive |
| CC(C)(C)OOC(C)(C)C | inactive |
| C=C(C)C(=O)OCC1CO1 (stereo not given) | inactive |
| Cc1ccc([N+](=O)[O-])cc1C | inactive |
| O=[N+]([O-])c1ccc(Cl)c(Cl)c1 | inactive |
| C=CC(=C)C | inactive |
| Cc1ccc2ccccc2c1 | inactive |
| Nc1ccccc1Cl | inactive |
| Clc1ccc2ccccc2c1 | inactive |
| [O-][Br+2]([O-])O | inactive |
| Clc1nc(Cl)nc(Nc2ccccc2Cl)n1 | inactive |
| OCC1CO1 (stereo not given) | inactive |
| C=CCOC(=O)c1ccccc1N | inactive |
| C=CC(N)=O | inactive |
| CC(C)(c1ccccc1)c1ccc(O)cc1 | inactive |

| Compound | Potency |
| --- | --- |
| CCN(CC)c1ccccc1 | inactive |
| S=C=Nc1cccc2ccccc12 | inactive |
| N#CCCCl | inactive |
| O=NN(CCO)CCO | inactive |
| Cc1ccccc1N | inactive |
| C=CCOC(C)=O | inactive |
| CCCC(=O)Cl | inactive |
| NC(=S)Nc1ccccc1 | inactive |
| O=C(Cl)/C=C/C(=O)Cl | inactive |
| C=C(Cl)Cl | inactive |
| ClCBr | inactive |
| COc1ccc(C=O)cc1OC | inactive |
| C=CC(=O)OCC | inactive |
| c1nc[nH]n1 | inactive |
| c1ccc2c(c1)CCCC2 | inactive |
| CCCSC(=O)Cl | inactive |
| Clc1cccc(C(Cl)(Cl)Cl)n1 | inactive |
| O=NN(c1ccccc1)c1ccccc1 | inactive |
| C1CCC2CCCCC2C1 (stereo not given) | inactive |
| CC(O)CCl (stereo not given) | inactive |
